The values that follow come from PubChem BioAssay.

The source made the active and inactive calls.

Assay [1] can be described thus: small molecules captured by biotinylated probe aFSTL3 – biochemical, small-molecule microarray, fluorescence 635/667, stem cell growth factor project, primary screen (AID 1064).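 Note: measures binding of the biotinylated anti-FSTL3 antibody to printed compounds.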 Particulars: higher = more signal.
Assay [2] in a line: binders from COS7 lysate, DM2A8 probe, primary screen, torsin A project, cell lysate, small-molecule microarray, fluorescence 635/667 (AID 1065). Conditions: higher = more signal, COS7 lysate expressing mutant human TOR1A.
Assay [3] in a line: small molecules captured by biotinylated probe aFGF2 – biochemical, small-molecule microarray, fluorescence 635/667, stem cell growth factor project, primary screen (AID 1067).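 Note: measures binding of biotinylated aFGF2 protein to printed compounds on slides; z-score merges feature fluorescence and signal-to-noise across triplicate slides.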 Particulars: higher = more signal.
Assay [4] is described as follows: small molecules captured by biotinylated probe aFGF10 – biochemical, small-molecule microarray, fluorescence 635/667, stem cell growth factor project, primary screen (AID 1071).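 Note: score merges 667 nm spot intensity and signal to noise from triplicate slides.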 Conditions: higher = more signal.
The target in assay [5] is Neurogenic locus notch homolog protein 2 (Homo sapiens) (UniProt Q04721). Briefly: small molecules binding Notch2 protein – biochemical, small-molecule microarray, 635 nm fluorescence, stem cell growth factors, primary screen (AID 1073). Particulars: higher = more signal.
Assay [6] has as its target Pro-neuregulin-1, membrane-bound isoform (Homo sapiens) (UniProt Q02297). Briefly: small molecules binding neuregulin-1 protein – biochemical, small-molecule microarray, fluorescence 635/667, psychiatric disease protein project, primary screen (AID 1075).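 Note: score combines 667 nm spot fluorescence with signal to noise.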 Particulars: NRG1 binding, 635 nm fluorescence, higher = more signal.
For assay [7], the system named is Neuregulin-1 EGF-like domain. Nature of the assay: small molecules binding NRG1 EGF domain – biochemical, small-molecule microarray, 635 nm fluorescence, primary screen (AID 1081).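 Note: binding of the protein to compounds printed on small-molecule microarray slides.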 Particulars: higher = more signal.
Assay [8] can be described thus: FRG1 expression reporter modulators in myotubes – cell-based, C2C12 myotubes, firefly/Renilla luciferase, luminescence, FRG1 inhibition for FSHD, primary screen (AID 1084). Conditions: FRG1 promoter luciferase, higher = more signal, called active from +8 up or from −8 down.
Assay [9] in a line: small molecules captured by biotinylated probe aFST – biochemical, small-molecule microarray, fluorescence 635/667, stem cell growth factor project, primary screen (AID 1086).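 Note: score merges 667 nm fluorescence with signal-to-noise of each printed compound spot.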 Particulars: higher = more signal.
Assay [10] can be described thus: binders of probe aHhip on microarray, primary screen, stem cell growth factor project, biochemical, small-molecule microarray, fluorescence 635/667 (AID 1087).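 Note: score merges spot fluorescence at 667nm with spot signal to noise ratio.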 Conditions: higher = more signal.
Assay [11] deals with PRMT1 (protein arginine N-methyltransferase 1). Briefly: small molecules binding arginine methyltransferase PRMT1 – biochemical, small-molecule microarray, 635 nm fluorescence, primary screen (AID 1088).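 Note: binding of Prmt1 protein to compounds spotted on small-molecule microarray slides.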 Particulars: higher = more signal.
Assay [12] is described as follows: growth effects on S. cerevisiae YJM789 – YJM789 clinical isolate, OD600, 24 h, basal, primary screen (AID 1089).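 Note: growth of clinical yeast isolate S. cerevisiae YJM 789 seeded 1000 cells per well; test concentration not given here.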 Particulars: higher = more signal, called active from +8 up or from −8 down.
A short description of assay [13]: S. pombe growth modifiers, basal conditions – strain 972, OD600, 24 h, no modulator, primary screen (AID 1090).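 Note: basal condition with compound alone and no growth modifier present; test concentration not given here.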 Particulars: S. pombe 972 growth, higher = more signal, called active from +8 up or from −8 down.
A short description of assay [14]: budding yeast growth modifiers under rapamycin – strain BY4716, OD600, 96 h, primary screen (AID 1091). Note: test concentration not given here. Particulars: S. cerevisiae BY4716 + rapamycin, higher = more signal, called active from +8 up or from −8 down.
Assay [15] deals with Torsin-1A-interacting protein 2 (Homo sapiens) (UniProt Q8NFQ8). Briefly: small molecules binding lysate-expressed LULL1 – cell lysate, human LULL1 lysate, 635/667 nm fluorescence, primary screen (AID 1092).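 Note: probe is lysate of COS7 cells overexpressing human LULL1; score merges per-feature 667 nm fluorescence with signal-to-noise.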 Conditions: small-molecule microarray, hLULL1 lysate binding, 635 nm fluorescence; higher = more signal.
Sequence of Torsin-1A-interacting protein 2 (Homo sapiens) (Q8NFQ8 whole entry, looked up): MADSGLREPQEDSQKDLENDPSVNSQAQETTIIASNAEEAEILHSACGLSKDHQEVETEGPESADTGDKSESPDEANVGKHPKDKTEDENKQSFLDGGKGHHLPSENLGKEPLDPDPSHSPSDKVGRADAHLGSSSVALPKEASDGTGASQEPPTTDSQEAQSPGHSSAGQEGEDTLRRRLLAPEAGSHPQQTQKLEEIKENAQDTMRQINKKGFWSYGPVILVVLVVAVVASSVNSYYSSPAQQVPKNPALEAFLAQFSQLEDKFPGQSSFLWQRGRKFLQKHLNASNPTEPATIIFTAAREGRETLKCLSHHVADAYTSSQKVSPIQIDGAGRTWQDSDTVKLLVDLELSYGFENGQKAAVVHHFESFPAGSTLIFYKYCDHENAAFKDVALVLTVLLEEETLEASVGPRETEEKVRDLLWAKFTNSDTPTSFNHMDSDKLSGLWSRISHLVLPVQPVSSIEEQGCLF
Assay [16] can be described thus: optical density change of DRC41 E. coli – strain DRC41, OD650, 24 h, E. coli filamentation project, primary screen (AID 1093).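 Note: MC1000 strain lacking acrAB efflux and sulA so SOS filamentation is blocked; test concentration not given here.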 Conditions: E. coli DRC41 growth, higher = more signal, called active from +8 up or from −8 down.
Assay [17] in a line: probe aLefty2 binding to arrayed compounds – biochemical, biotinylated probe, 635/667 nm fluorescence, primary screen (AID 1094).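 Note: score merges spot fluorescence near 667 nm with spot signal-to-noise ratio.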 Particulars: small-molecule microarray, higher = more signal.
Assay [18] deals with Noggin (protein binding on small-molecule microarray). Briefly: small molecules binding Noggin protein – biochemical, 635/667 nm fluorescence, primary screen (AID 1095).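 Note: score merges 667 nm feature fluorescence with signal to noise over triplicate slides.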 Particulars: 635 nm fluorescence, higher = more signal.
For assay [19], the target named is Neurogenic locus notch homolog protein 3 (Homo sapiens) (UniProt Q9UM47). Briefly: small molecules binding NOTCH3 protein – biochemical, 635/667 nm fluorescence, primary screen (AID 1096). Conditions: small-molecule microarray, 635 nm fluorescence, higher = more signal.
Sequence of Neurogenic locus notch homolog protein 3 (Homo sapiens) (Q9UM47 whole entry, looked up): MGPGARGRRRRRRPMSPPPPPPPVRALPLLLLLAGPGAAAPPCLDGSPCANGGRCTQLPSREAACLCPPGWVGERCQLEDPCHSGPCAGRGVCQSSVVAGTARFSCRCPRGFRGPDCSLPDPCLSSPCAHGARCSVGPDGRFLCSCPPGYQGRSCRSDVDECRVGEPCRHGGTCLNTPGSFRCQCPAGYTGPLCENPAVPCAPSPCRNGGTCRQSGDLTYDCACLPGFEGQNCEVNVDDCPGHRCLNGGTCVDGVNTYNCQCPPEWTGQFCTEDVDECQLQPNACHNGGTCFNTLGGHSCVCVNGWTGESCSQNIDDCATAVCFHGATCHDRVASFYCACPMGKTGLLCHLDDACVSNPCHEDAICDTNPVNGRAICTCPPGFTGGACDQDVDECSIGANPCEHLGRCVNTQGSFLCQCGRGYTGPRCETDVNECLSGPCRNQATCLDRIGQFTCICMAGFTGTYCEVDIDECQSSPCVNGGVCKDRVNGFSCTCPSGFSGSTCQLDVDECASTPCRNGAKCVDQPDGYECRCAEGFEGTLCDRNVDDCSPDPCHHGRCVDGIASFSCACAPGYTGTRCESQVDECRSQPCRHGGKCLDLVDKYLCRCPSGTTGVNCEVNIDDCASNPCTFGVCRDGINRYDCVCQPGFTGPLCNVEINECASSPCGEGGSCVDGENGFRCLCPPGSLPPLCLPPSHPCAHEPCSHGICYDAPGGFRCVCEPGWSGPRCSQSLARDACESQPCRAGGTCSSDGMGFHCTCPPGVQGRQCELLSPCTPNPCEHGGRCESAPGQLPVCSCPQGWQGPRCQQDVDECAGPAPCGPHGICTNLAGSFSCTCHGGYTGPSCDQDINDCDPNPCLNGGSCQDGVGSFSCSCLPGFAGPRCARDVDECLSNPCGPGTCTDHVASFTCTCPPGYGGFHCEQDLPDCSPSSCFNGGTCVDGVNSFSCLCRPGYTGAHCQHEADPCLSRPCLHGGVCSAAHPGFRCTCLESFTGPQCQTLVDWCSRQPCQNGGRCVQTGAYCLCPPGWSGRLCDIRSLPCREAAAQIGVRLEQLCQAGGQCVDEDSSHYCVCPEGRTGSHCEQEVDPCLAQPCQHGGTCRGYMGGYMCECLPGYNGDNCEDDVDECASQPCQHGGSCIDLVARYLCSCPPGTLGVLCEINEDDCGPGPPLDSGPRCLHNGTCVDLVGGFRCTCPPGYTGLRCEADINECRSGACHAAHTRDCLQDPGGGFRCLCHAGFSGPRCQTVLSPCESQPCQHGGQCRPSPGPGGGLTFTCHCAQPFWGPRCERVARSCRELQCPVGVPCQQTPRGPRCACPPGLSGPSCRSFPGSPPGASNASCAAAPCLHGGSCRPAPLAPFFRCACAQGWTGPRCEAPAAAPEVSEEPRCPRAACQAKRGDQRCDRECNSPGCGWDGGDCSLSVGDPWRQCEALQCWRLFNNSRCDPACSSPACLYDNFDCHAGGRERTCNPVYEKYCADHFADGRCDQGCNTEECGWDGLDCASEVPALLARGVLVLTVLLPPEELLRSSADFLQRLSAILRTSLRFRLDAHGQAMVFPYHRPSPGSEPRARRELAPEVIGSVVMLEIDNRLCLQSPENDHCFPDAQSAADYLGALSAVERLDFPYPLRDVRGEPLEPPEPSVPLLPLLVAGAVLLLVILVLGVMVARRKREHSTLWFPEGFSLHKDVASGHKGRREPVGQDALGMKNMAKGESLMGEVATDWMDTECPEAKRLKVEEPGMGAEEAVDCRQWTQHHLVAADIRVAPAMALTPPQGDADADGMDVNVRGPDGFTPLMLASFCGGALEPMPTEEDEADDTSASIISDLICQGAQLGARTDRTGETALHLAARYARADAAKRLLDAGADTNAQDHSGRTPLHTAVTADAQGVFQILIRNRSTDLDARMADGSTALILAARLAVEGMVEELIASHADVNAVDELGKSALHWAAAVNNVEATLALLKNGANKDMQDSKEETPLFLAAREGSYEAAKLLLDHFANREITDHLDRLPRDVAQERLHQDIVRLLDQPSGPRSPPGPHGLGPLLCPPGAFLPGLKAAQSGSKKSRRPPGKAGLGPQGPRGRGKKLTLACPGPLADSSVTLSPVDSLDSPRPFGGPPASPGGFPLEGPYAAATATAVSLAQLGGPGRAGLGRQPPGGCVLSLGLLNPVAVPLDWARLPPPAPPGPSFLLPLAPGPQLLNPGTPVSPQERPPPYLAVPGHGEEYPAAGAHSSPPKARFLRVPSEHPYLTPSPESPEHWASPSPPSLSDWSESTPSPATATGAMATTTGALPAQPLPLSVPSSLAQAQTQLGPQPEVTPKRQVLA
The nature of assay [20]: probe aEGFR binding to arrayed compounds – biochemical, biotinylated probe, 635/667 nm fluorescence, primary screen (AID 1097).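 Note: probe is a biotinylated anti-EGFR antibody binding compounds printed on slides; score combines fluorescence near 667 nm and signal to noise of each spot.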 Conditions: small-molecule microarray, higher = more signal.

Sequence of Pro-neuregulin-1, membrane-bound isoform (Homo sapiens) (Q02297 whole entry, looked up, the tested form may be a part, canonical isoform): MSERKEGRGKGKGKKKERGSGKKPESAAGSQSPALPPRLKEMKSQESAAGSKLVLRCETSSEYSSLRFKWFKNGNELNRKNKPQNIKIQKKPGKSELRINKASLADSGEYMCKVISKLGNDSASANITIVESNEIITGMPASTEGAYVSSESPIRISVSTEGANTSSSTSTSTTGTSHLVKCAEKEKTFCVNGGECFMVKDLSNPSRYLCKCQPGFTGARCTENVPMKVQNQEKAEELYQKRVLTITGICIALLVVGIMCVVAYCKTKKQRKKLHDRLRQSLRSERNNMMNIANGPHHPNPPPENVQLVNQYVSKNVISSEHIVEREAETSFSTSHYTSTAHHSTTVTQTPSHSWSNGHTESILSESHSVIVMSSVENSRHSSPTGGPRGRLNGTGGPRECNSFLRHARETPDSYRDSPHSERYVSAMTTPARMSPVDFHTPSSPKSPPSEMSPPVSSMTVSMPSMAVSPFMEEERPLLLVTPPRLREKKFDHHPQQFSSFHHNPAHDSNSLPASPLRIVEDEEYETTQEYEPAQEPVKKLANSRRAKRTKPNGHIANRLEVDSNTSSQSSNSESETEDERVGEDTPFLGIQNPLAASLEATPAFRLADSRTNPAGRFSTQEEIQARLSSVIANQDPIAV

On to `O=C(c1ccccc1)N1Cc2ccccc2[C@@H]2OC(c3ccc(OCCCO)cc3)=N[C@]2(Cc2ccccc2)C1=O`, for which the composite z-score was -0.0231 in [1]; 0.483 in [2]; 0.0462 in [3]; 0.158 in assay [4]; 0.649 in [5]; 1.32 in assay [6]. Moreover, the composite z-score was 1.24 in assay [7]; -0.171 in [9]; -0.208 in assay [10]; 1.2 in assay [11]; 3.13 in assay [15]; 0.0337 in assay [17]. Also, the composite z-score in [18] was 1.05; in assay [19], 1.1; in assay [20] it was -0.0187. The z-score in [8] was -1.05 (inactive); in assay [12], -0.756 (inactive); in assay [13], 0.833 (inactive); in assay [14] it was 4.11 (inactive); in [16], -0.0783 (inactive).

On to `CCCCC(O)C1C=CC2C(=O)N(c3ccccc3)C(=O)C2N1Nc1ccccc1F` (stereo not given), for which the composite z-score turned out to be 1.12 in assay [1]; 0.0488 in assay [2]; 0.256 in assay [3]; 0.516 in assay [4]; 0.829 in assay [5]; 1.15 in [6]. Also, the composite z-score in assay [7] was determined as 1.2; in [9], 1.75; in assay [10], 0.953; in assay [11] it was 1.11; in assay [15], 2.99; in assay [17], 0.648. Also, the composite z-score in [18] was -0.0787; in assay [19], 0.818; in assay [20], 0.159. Also, the z-score in assay [8] was 0.221 (inactive); in [12], -0.0377 (inactive); in [13], -0.579 (inactive); in [14], 1.03 (inactive); in assay [16] it was -0.825 (inactive).

Consider `COC(=O)[C@@]1(Cc2ccc(F)cc2)[C@@H]2[C@@H](CC(=O)[C@H]2CC(=O)C(=O)N(C)C)CN1C(=O)c1ccccc1`, for which the composite z-score in [1] is 0.367; in [2], -0.178; in assay [3], 0.287; in [4], 0.855; in assay [5] it was 1.76; in [6], 1.3. Further, the composite z-score came to 1.18 in [7]; 2.33 in assay [9]; 0.33 in assay [10]; 0.781 in assay [11]; 2.43 in assay [15]; 0.288 in [17]. Further, the composite z-score in assay [18] is 0.221; in assay [19], 1.08; in assay [20], 0.4. In addition, the z-score in [8] was -0.439 (inactive); in [12], 0.658 (inactive); in [13], 2.12 (inactive); in assay [14], 2.7 (inactive); in assay [16], -0.874 (inactive).

`COC(=O)C(CC#Cc1ccc2c(c1)[C@]1(C(=O)N2)[C@H](C(=O)O)[C@H]2C(=O)O[C@H](c3ccccc3)[C@H](c3ccccc3)N2[C@@H]1c1ccc(O)cc1)C(=O)OC`: the composite z-score in [1] was 0.43; in [2], 0.108; in [3], -0.0973; in [4], 0.528; in assay [5] it was -0.806; in assay [6], 1.42. Further, the composite z-score in [7] is 1.23; in assay [9], -0.384; in assay [10], -0.236; in assay [11], 0.615; in assay [15], 2.12; in assay [17], -0.188. Moreover, the values for the composite z-score in assay [18], in assay [19] and in assay [20] were -0.868, -0.608 and -0.0514, respectively. In addition, the z-score in assay [8] is 1.34 (inactive); in [12], 1.06 (inactive); in assay [13], 0.819 (inactive); in assay [14], -0.567 (inactive); in assay [16], -0.913 (inactive).

Regarding `O=C1O[C@@H](c2ccccc2)[C@@H](c2ccccc2)N2[C@@H](c3ccccc3OCCO)[C@]3(C(=O)Nc4ccc(C#CC5=CCCCC5)cc43)[C@@H](C(=O)Nc3nc4ccccc4s3)[C@H]12`, the composite z-score in assay [1] was -0.177; in [2], 0.106; in [3], -0.0267; in [4] it was 1.09; in [5], 1.11; in assay [6], 0.792. The composite z-score in assay [7] is 0.94; in [9], 0.438; in [10], -0.0346; in assay [11], 1.56; in [15], 2.4; in [17], 0.123. In addition, the composite z-score in assay [18] was determined as 0.82; in [19] it was 0.993; in assay [20], 0.0224. Moreover, the z-score in assay [8] was 0.197 (inactive); in assay [12], 1.37 (inactive); in assay [13], 1.8 (inactive); in assay [14], 2.58 (inactive); in assay [16] it was 0.901 (inactive).
